Data reported in PubChem BioAssay.
Active and inactive are the calls of the source.

Key:
[1] = E. coli DRC41 culture turbidity changes, primary screen, E. coli filamentation inducer project, strain DRC41, OD650, 48 h (AID 1152);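 also: E. coli MC1000 strain DRC41 lacking acrAB efflux pump and sulA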; conditions: E. coli DRC41 (acrAB sulA), higher = more signal, called active from +8 up or from −8 down
[2] = small-molecule binders of probe aLefty1, primary screen, biochemical, small-molecule microarray, 635/667 nm fluorescence (AID 1153); conditions: higher = more signal;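 also: score merges spot fluorescence with signal-to-noise ratio from the scanned slide images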
[3] = PSAC antagonists in infected red cells, primary screen, cell-based, P. falciparum Indochina, OD700, 1 h (AID 1154); conditions: P. falciparum Indochina infected RBC osmotic lysis, higher = more signal, called active from +8 up or from −8 down
[4] = PSAC antagonists in infected red cells, primary screen, cell-based, P. falciparum Indochina, OD700, 2 h (AID 1155);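 also: lysis reports solute entry through the parasite surface anion channel PSAC; channel blockers reduce lysis of infected cells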; conditions: P. falciparum Indochina infected erythrocytes, osmotic lysis OD700; higher = more signal, called active from +8 up or from −8 down
[5] = osmotic lysis modulators in infected erythrocytes, primary screen, PSAC antagonist project, cell-based, P. falciparum Indochina, OD700, 3 h (AID 1156); conditions: higher = more signal, called active from +8 up or from −8 down
[6] = PSAC antagonists in infected red cells, primary screen, cell-based, P. falciparum Indochina, OD700, 18 h (AID 1157); conditions: P. falciparum Indochina infected erythrocytes, osmotic lysis OD700, 18 h; higher = more signal, called active from +8 up or from −8 down
[7] = modulators of S6 phosphorylation in cells, primary screen, cell-based, A549, cytoblot, luminescence, serum-stimulated (AID 1158); conditions: A549 phospho-S6 cytoblot, 5 h, higher = more signal;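 also: serum-stimulated A549 lung adenocarcinoma cells; signal is phosphorylated S6 detected by cytoblot immunostaining with HRP secondary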
[8] = biological target: NADPH oxidase 2 (Homo sapiens) (UniProt P04839); assay: NOX2-dependent H2O2 signal modulators, primary screen, NOX inhibitor project, cell-based, HEK293-NOX2, PMA-stimulated, Amplex Red fluorescence (AID 1159); conditions: 45 min, higher = more signal, called active from +8 up or from −8 down; also: test concentration not given here
NADPH oxidase 2 (Homo sapiens), sequence (P04839 whole entry, looked up): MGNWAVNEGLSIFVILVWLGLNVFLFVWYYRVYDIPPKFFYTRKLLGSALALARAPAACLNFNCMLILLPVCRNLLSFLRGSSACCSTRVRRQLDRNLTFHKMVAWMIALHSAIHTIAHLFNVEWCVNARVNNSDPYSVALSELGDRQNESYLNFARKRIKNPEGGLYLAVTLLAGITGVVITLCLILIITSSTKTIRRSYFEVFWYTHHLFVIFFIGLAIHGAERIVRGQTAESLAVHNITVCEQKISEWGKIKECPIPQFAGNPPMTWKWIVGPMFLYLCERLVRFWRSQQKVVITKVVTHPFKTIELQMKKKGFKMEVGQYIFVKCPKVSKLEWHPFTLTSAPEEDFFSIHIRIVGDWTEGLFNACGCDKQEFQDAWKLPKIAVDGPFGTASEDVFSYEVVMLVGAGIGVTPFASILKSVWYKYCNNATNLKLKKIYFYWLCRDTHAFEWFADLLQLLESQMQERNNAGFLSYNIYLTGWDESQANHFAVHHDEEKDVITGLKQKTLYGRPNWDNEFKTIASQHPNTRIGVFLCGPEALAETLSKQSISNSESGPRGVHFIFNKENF

[9] = biological target: NADPH oxidase 4 (Homo sapiens) (UniProt Q9NPH5); assay: NOX4-dependent H2O2 signal modulators, primary screen, NOX inhibitor project, cell-based, HEK293-NOX4, tetracycline-induced, Amplex Red fluorescence (AID 1160); conditions: 45 min, higher = more signal, called active from +8 up or from −8 down
NADPH oxidase 4 (Homo sapiens), sequence (Q9NPH5 whole entry, looked up): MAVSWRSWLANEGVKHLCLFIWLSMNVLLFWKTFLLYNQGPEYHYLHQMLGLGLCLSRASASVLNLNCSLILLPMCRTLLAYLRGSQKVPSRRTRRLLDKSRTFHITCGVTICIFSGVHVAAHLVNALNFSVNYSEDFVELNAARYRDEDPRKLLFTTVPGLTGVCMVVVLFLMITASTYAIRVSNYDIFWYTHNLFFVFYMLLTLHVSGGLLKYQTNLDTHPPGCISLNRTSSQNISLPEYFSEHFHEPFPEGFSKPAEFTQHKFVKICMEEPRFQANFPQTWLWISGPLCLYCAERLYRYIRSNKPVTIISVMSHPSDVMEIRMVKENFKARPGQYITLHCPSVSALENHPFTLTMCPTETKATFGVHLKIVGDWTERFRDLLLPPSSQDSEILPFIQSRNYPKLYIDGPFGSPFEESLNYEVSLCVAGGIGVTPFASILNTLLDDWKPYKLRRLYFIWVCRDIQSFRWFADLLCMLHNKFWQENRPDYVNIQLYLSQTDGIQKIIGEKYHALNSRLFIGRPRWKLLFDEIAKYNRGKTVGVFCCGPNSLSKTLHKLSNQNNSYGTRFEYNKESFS

[10] = biological target: NADPH oxidase 5 (Homo sapiens) (UniProt Q96PH1); assay: NOX5-dependent H2O2 signal modulators, primary screen, NOX inhibitor project, cell-based, HEK293-NOX5, Amplex Red fluorescence (AID 1161); conditions: HEK293-NOX5, ionomycin, 45 min, higher = more signal
NADPH oxidase 5 (Homo sapiens), sequence (Q96PH1 whole entry, looked up): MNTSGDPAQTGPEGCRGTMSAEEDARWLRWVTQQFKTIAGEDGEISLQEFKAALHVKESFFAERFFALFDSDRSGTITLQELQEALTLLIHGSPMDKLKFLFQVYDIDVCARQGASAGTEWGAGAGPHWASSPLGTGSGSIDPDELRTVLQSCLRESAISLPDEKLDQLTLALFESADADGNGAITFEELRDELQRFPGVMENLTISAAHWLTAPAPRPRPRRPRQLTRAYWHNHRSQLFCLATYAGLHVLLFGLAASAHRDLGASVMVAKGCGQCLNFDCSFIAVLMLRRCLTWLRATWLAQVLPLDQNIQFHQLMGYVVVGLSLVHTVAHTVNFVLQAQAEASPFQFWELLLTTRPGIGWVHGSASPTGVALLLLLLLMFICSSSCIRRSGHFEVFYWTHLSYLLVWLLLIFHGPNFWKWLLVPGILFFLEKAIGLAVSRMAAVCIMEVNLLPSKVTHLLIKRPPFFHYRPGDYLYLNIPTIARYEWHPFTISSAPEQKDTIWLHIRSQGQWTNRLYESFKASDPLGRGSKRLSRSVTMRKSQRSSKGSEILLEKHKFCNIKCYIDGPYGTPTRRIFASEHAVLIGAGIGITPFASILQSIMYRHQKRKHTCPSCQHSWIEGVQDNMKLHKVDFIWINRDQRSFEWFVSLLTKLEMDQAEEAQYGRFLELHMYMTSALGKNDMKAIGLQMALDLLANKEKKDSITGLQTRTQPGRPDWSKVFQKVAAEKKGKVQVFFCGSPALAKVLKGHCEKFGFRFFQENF

[11] = A549 cell viability effects, profiling panel, calcein-AM fluorescence, 48 h, basal (AID 1162); conditions: higher = more signal; also: test concentration not given here
[12] = adipocyte viability effects, profiling panel, cell-based, 3T3-L1 adipocytes, calcein-AM fluorescence, 48 h, basal (AID 1163); conditions: 3T3-L1 adipocytes viability, higher = more signal; also: test concentration not given here
[13] = HepG2 cell viability effects, profiling panel, calcein-AM fluorescence, 48 h, basal (AID 1164); conditions: higher = more signal; also: test concentration not given here
[14] = MM1S cell viability effects, profiling panel, calcein-AM fluorescence, 48 h, basal (AID 1165); conditions: higher = more signal;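 also: viability of MM1S multiple myeloma cells under basal unstimulated conditions; test concentration not given here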
[15] = basal RPMI8226 viability, no added stimulus, profiling panel, cell-based, calcein-AM fluorescence, 48 h, PK04 Diversity Set (AID 1166); conditions: RPMI8226 myeloma viability, higher = more signal;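 also: cells grown under basal conditions without added stimulus; test concentration not given here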
[16] = basal HepG2 mitochondrial membrane potential changes, profiling panel, cell-based, JC-1 fluorescence, 24 h, 100 nL compound (AID 1167); conditions: higher = more signal; also: test concentration not given here
[17] = basal 3T3-L1 adipocyte mitochondrial potential changes, profiling panel, cell-based, JC-1 fluorescence, 3T3-L1 adipocytes, 24 h, 100 nL compound (AID 1168); conditions: JC-1 mitochondrial fluorescence, higher = more signal, called active from +8 up or from −8 down; also: test concentration not given here
[18] = basal RPMI8226 mitochondrial membrane potential changes, profiling panel, cell-based, JC-1 fluorescence, 24 h, 100 nL compound (AID 1169); conditions: RPMI8226 myeloma, JC-1 mitochondrial potential fluorescence, higher = more signal; also: test concentration not given here
[19] = basal MM1S mitochondrial membrane potential changes, profiling panel, cell-based, JC-1 fluorescence, 24 h, 100 nL compound (AID 1170); conditions: higher = more signal; also: test concentration not given here
[20] = A549 lung cancer cell viability effects, profiling panel, resazurin fluorescence, 24 h, PK04 Diversity Set (AID 1171); conditions: higher = more signal, called active from +8 up or from −8 down; also: test concentration not given here

Structure (SMILES)	z-score [1]	composite z-score [2]	z-score [3]	z-score [4]	z-score [5]	z-score [6]	z-score [7]	z-score [8]	z-score [9]	z-score [10]	z-score [11]	z-score [12]	z-score [13]	z-score [14]	z-score [15]	z-score [16]	z-score [17]	z-score [18]	z-score [19]	z-score [20]
CC(C)CNC(=O)[C@@H]1c2ccccc2C(=O)N(C2Cc3ccccc3C2)[C@H]1c1ccc(CO)cc1	1.93 (inactive)	0.0861	3.11 (inactive)	0.693 (inactive)	1.18 (inactive)	0.232 (inactive)	0.0629	0.182 (inactive)	1.12 (inactive)	0.105	2.03	0.319	1.74	0.0933	0.362	3.2	0.228 (inactive)	-0.836	0.00489	0.797 (inactive)
O=C1c2ccccc2[C@](Cc2ccccc2I)(C(=O)O)[C@H](c2ccc(CO)cc2)N1Cc1ccccc1	0.848 (inactive)	0.223	4.42 (inactive)	-0.579 (inactive)	-0.144 (inactive)	-0.656 (inactive)	1.25	0.516 (inactive)	0.148 (inactive)	1.71	1.48	0.431	1.04	0.295	-1.66	0.275	0.0449 (inactive)	-0.601	-0.349	-1.45 (inactive)
COCCOC(=O)N1C(=O)[C@@]2(c3cc(C#CC4=CCCCC4)ccc31)[C@H](C(=O)N1CCc3cc(OC)c(OC)cc3C1)[C@H]1C(=O)O[C@H](c3ccccc3)[C@H](c3ccccc3)N1[C@@H]2c1ccc(O)cc1	0.448 (inactive)	0.679	0.996 (inactive)	0.755 (inactive)	0.067 (inactive)	0.827 (inactive)	0.228	1.58 (inactive)	-0.0332 (inactive)	1.18	0.59	0.479	0.334	-1.16	-0.583	-0.427	0.508 (inactive)	-0.388	0.403	0.481 (inactive)
COC(=O)[C@@]1(Cc2ccc(OC)cc2)[C@H]2c3cc(C(=O)N(C)C)n(Cc4ccsc4Br)c3C[C@H]2CN1C(=O)c1ccccc1	-0.218 (inactive)	0.456	4.25 (inactive)	1.16 (inactive)	0.57 (inactive)	0.814 (inactive)	-0.87	0.555 (inactive)	0.536 (inactive)	0.316	-0.299	0.157	0.205	-0.859	-0.51	2.25	0.171 (inactive)	-0.484	-0.468	0.141 (inactive)
CC(C)CNC(=O)[C@@H]1c2ccccc2C(=O)N(C(C)C)[C@H]1c1ccc(CO)cc1	0.941 (inactive)	-0.0559	0.747 (inactive)	-0.483 (inactive)	-0.758 (inactive)	-0.779 (inactive)	1.85	-0.215 (inactive)	0.443 (inactive)	0.887	0.456	1.27	1.15	0.333	1.49	1.49	1.29 (inactive)	0.793	-0.357	-0.174 (inactive)
COc1ccc(CCNC(=O)[C@@]2(Sc3ccc(C)cc3)CC(=O)N(C(C)C)[C@@H]2c2ccc(CO)cc2)cc1	-0.58 (inactive)	0.0391	2.36 (inactive)	0.741 (inactive)	0.152 (inactive)	0.549 (inactive)	-0.21	-0.575 (inactive)	-1.16 (inactive)	-2.03	0.353	0.356	-0.453	-0.169	0.0991	-0.41	0.0372 (inactive)	0.043	0.277	-0.107 (inactive)
C=CCOC(=O)[C@H]1[C@@H]2C(=O)O[C@@H](c3ccccc3)[C@@H](c3ccccc3)N2[C@@H](c2ccc(OCCOC(=O)[C@@H]3C[C@@H]4C(=O)N[C@@H](Cc5ccccc5)C(=O)N4[C@@H]3c3ccc(O)cc3)cc2)[C@]12C(=O)Nc1ccccc12	-0.126 (inactive)	-0.0235	2.33 (inactive)	0.776 (inactive)	1.28 (inactive)	0.914 (inactive)	0.896	1.48 (inactive)	1.14 (inactive)	2.13	0.137	-0.156	-0.338	-1.31	0.0712	-1.37	-0.262 (inactive)	-0.616	-1.02	0.0598 (inactive)
CCOC(=O)C1=CC[C@@H](c2ccccc2Cl)N(S(=O)(=O)c2ccc(C)cc2)[C@H]1c1cccc(OC)c1	-1.44 (inactive)	0.0082	1.23 (inactive)	1.16 (inactive)	0.106 (inactive)	0.362 (inactive)	-0.401	0.78 (inactive)	0.238 (inactive)	0.113	-0.698	-1.56	-0.467	-0.744	0.688	0.405	-1.39 (inactive)	0.702	-0.539	0.219 (inactive)
[N-]=[N+]=NCc1ccccc1C[C@@]1(C(=O)O)N=C(c2ccc(OCCCO)cc2)O[C@@H]1c1ccccc1CN=[N+]=[N-]	0.583 (inactive)	0.313	22.1 (active)	4.92 (inactive)	-0.995 (inactive)	-0.336 (inactive)	1.03	0.887 (inactive)	1.54 (inactive)	2.03	0.737	0.2	0.0664	-0.274	-2.21	-0.168	-0.186 (inactive)	-0.477	-0.824	0.855 (inactive)
